Measured values from PubChem BioAssay (NCATS).
Where “and” joins values, the source holds several entries; their conditions need not be identical. Identical values can stand only once. Results filed as inconclusive are left out. A call without a number means that no potency is given here. More than one record can exist for a structure, and the calls need not agree. Calls of active or inactive are those of the source. Calls follow the shape of the dose curve; as a rule, active = well fitted cell-killing curve with a large enough effect; inconclusive = small, poorly fitted or top-dose-only effect, or effect the other way; inactive = no such curve, though single readings can be large or run the other way.

Test: Viability qHTS for spleen associated tyrosine kinase inhibitor (SYKi) naive MV4-11 cells (AID 1963823); also: nearly all actives have a fitted effect of over 40% in size
Conditions: MV4-11 AML viability, CellTiter-Glo luminescence, 72 h; series mostly up to 45 µM
Text: Department of Medicine, Hematology/Oncology
University Hospital Frankfurt, Germany.
Trials have shown promising clinical activity of the selective SYK inhibitor entospletinib in patients with high expressing HOXA9/MEIS1 acute leukemias. As the development of resistance mechanisms is a common problem in the use of targeted drugs, we performed a chemical library screen to identify drug sensitivities in SYK inhibitor resistant AML cells. […] Glucocorticoids are potent immunosuppressants which work in part by inhibiting the transcription of cytokine genes.
Described herein is a viability screen to look for activity in the SYK inhibitor naive cell line against four NCATS compound libraries (MIPE 5.0, NPC, NPACT, and Kinase) totaling 11372 compounds. Active hits were reacquired for confirmation and further secondary assay testing.
SEQUENCE No. (e.g., 1, 2, 3, etc.); […] (e.g., Cells, Incubation, Reagent, etc.); VALUE; DESCRIPTION.
1; Media; 2uL; white, solid-bottom Corning assay plate.
2; Compounds; 23nL; Echo acoustic dispenser.
3; Cell; 5uL; 500 cells per well.
4: Incubation; 72hr; 37 C, 5% CO2, 95% humidity.
5; Reagent; 3uL; CellTiter-Glo reagent (Promega).
6; Incubation; 10min; room temperature.
7; Detection; Luminescence; ViewLux plate reader (PerkinElmer).
NOTES (numbers refer to Sequence numbers above
1. Quantitative high-throughput screening (qHTS) of small molecule compounds was conducted on naive SYKi MV4-11 cell line.
2. Twenty-three nanoliter of small molecule compounds were added to each assay plates using the Echo acoustic dispenser (Beckman Coulter).
3. Cells were seeded into the assay plates at a final density of 500 cells in 5uL of media per well using the Multi-drop Combi dispenser.
4. Plates were covered with stainless steel gasketed lids and incubated for 72 hours at standard cell culture conditions.
5. Viability was assessed by adding 3uL of CellTiter-Glo detection reagent (Promega).
6. Plates were covered with gasket lids and incubated for 10 minutes at room temperature.
7. Luminescence was measured on a ViewLux plate reader (PerkinElmer).
Potency is read from the fitted curve at half-maximal effect.

**Q.** Which Potency does the source give for `C/C(=C\CO)CC/C=C(\C)C(=O)O[C@@H]1O[C@H](CO)[C@@H](O)[C@H](O)[C@H]1O` here?
**A.** Its Potency is “inactive”.

**Q.** For `CC(C(=O)O)c1ccc(C(=O)c2ccccc2)s1` (stereo not given), which Potency is on record?
**A.** Its Potency is “inactive”.

**Q.** With `CNS(=O)(=O)Nc1nccc(Cc2c(C)c3ccc(Oc4ncccn4)cc3oc2=O)c1F` as the molecule, how does the Potency read?
**A.** Its Potency is 0.417 µM (active).

**Q.** For `COc1ccc2c(c1)c1c3n2CCN(C)C3=NCC1`, which Potency is on record?
**A.** The Potency was “inactive”.

**Q.** With `CC1(C)OC[C@@H]2O[C@@]3(C(=O)O)OC(C)(C)O[C@H]3[C@@H]2O1` as the molecule, how does the Potency read?
**A.** Its Potency is “inactive”.

**Q.** Which Potency does the source give for `Cc1c(-c2cnccn2)ssc1=S` here?
**A.** The Potency was 4.17 µM (active).

**Q.** For `CC1(C)CCC2=C(O1)c1ccccc1C(=O)C2=O`, which Potency is on record?
**A.** The Potency was 8.33 µM (active).

**Q.** Which Potency does the source give for `CCOC(=O)c1ncn2c1CN(C)C(=O)c1cc(F)ccc1-2` here?
**A.** Its Potency is “inactive”.

**Q.** With `CC(O)C1C(=O)N2C(C(=O)O)=C(SC3CNC(C(=O)N(C)C)C3)C(C)C12` (stereo not given) as the molecule, how does the Potency read?
**A.** Its Potency is “inactive”.

**Q.** For `CCn1cc(NC(=S)Nc2cc(Cl)ccc2OC)c(C(N)=O)n1`, which Potency is on record?
**A.** Its Potency is “inactive”.

**Q.** With `CC(C)CN(C[C@@H](O)[C@H](Cc1ccccc1)NC(=O)O[C@@H]1CO[C@H]2OCC[C@H]21)S(=O)(=O)c1ccc(N)cc1` as the molecule, how does the Potency read?
**A.** The Potency was “inactive”.

**Q.** Which Potency does the source give for `C=C1C(O)C[C@@H]2C(C(=O)O)=CO[C@@H](O[C@@H]3O[C@H](CO)[C@@H](O)[C@H](O)[C@H]3OC(=O)c3ccc(O)cc3)[C@H]12` (stereo not given in full) here?
**A.** The Potency was “inactive”.

**Q.** For `CN1CC[C@@H](c2c(O)cc(O)c3c(=O)cc(-c4ccc(C(F)(F)F)cc4Cl)oc23)[C@@H]1CO`, which Potency is on record?
**A.** Its Potency is 16.4 µM (active).

**Q.** With `CS(=O)(=O)N1CCc2c(-c3cnc(N)nc3)nc(N3CCOCC3)nc21` as the molecule, how does the Potency read?
**A.** Its Potency is 1.86 µM (active).

**Q.** Which Potency does the source give for `O=c1c(O)c(-c2ccc(O)c(O)c2)oc2cc(O)ccc12` here?
**A.** Its Potency is 13.2 µM (active).

**Q.** With `CCOC(=O)c1ccc(N(C)c2csc(-c3ccccc3)n2)cc1` as the molecule, how does the Potency read?
**A.** Its Potency is “inactive”.

**Q.** Which Potency does the source give for `CC(C)(C)C(=O)OCOP(=O)(COCCn1cnc2c(N)ncnc21)OCOC(=O)C(C)(C)C` here?
**A.** The Potency was 944 nM (active) and 372 nM (active).

**Q.** For `CNC[C@H](O)[C@@H](O)[C@H](O)[C@H](O)CO`, which Potency is on record?
**A.** The Potency was “inactive”.

**Q.** With `CSCC1OC(n2cnc3c(=O)[nH]cnc32)C(O)C1O` (stereo not given) as the molecule, how does the Potency read?
**A.** The Potency was “inactive”.

**Q.** Which Potency does the source give for `CC(C)Nc1cc(C(F)(F)F)cc2nc(NC(=O)c3cccnc3)nn12` here?
**A.** The Potency was 0.184 µM (active).

**Q.** Which Potency does the source give for `Nc1ncnc2c1ncn2CCNCCCCCO` here?
**A.** Its Potency is “inactive”.

**Q.** For `O=C1CC2(CCCC2)CC(=O)N1`, which Potency is on record?
**A.** Its Potency is “inactive”.

**Q.** With `CN1CCN2c3ncccc3Cc3ccccc3C2C1` (stereo not given) as the molecule, how does the Potency read?
**A.** Its Potency is “inactive”.

**Q.** With `CNCC(O)c1ccc(O)c(O)c1` (stereo not given) as the molecule, how does the Potency read?
**A.** Its Potency is “inactive”.

**Q.** With `NCCc1cnc[nH]1` as the molecule, how does the Potency read?
**A.** The Potency was 13.3 µM (active).

**Q.** Which Potency does the source give for `Cc1c(NC(=O)c2cc(C(N)=O)nc3cc(F)ccc23)c(C(F)(F)F)nn1Cc1ccc(C#N)cc1` here?
**A.** Its Potency is “inactive and 14.8 µM (active)”.

**Q.** Which Potency does the source give for `O=C1NC(=O)C(c2cnc3ccccn23)=C1c1cn2c3c(cc(F)cc13)CN(C(=O)N1CCCCC1)CC2` here?
**A.** The Potency was 231 nM (active) and 833 nM (active).

**Q.** Which Potency does the source give for `Cc1cc(Nc2cc(C)c(C#N)c(NC(C)CCCC(C)(C)O)n2)n[nH]1` (stereo not given) here?
**A.** The Potency was 0.259 µM (active).

**Q.** With `C/C(=C\CCC(C)CCO)C(=O)OC[C@H]1O[C@@H](O[C@@H]2OC=C(C(=O)O)[C@H]3CC[C@](C)(O)[C@@H]23)C(O)[C@@H](O)C1O` (stereo not given in full) as the molecule, how does the Potency read?
**A.** The Potency was “inactive”.

**Q.** Which Potency does the source give for `OCC(CO[C@@H]1O[C@H](CO)[C@@H](O)[C@H](O)[C@H]1O)c1ccc2c(c1)OCO2` (stereo not given in full) here?
**A.** Its Potency is “inactive”.

**Q.** Which Potency does the source give for `O=C(O)c1cc(O[C@@H]2O[C@H](CO[C@@H]3OC[C@@H](O)[C@H](O)[C@H]3O)[C@@H](O)[C@H](O)[C@H]2O)c2ccccc2c1O` here?
**A.** Its Potency is “inactive”.

**Q.** For `CNc1nc(Nc2cnn([C@H]3CCN(C4COC4)C[C@@H]3F)c2Cl)ncc1C(F)(F)F`, which Potency is on record?
**A.** Its Potency is 1.3 µM (active).

**Q.** With `CC(=O)C1=C(C)N(c2cccc(C(F)(F)F)c2)C(=O)N[C@H]1c1ccc(C#N)nc1` as the molecule, how does the viability (% of control) read?
**A.** The viability (% of control) was 83.3% [at 9.25 µM] (inactive).

**Q.** For `CC(C)C(C)C=CC(C)C1CCC2C3=CC=C4CC(O)CCC4(C)C3CCC21C` (stereo not given), which Potency is on record?
**A.** The Potency was “inactive”.

**Q.** Which Potency does the source give for `CC1=CC(=O)C(=C(C)C)CC2C(C)(O)CCC12O` (stereo not given) here?
**A.** Its Potency is “inactive”.

**Q.** For `CC1(C)CC2C(C1)C(C)(O)C13CC1(COC3=O)C2O` (stereo not given), which Potency is on record?
**A.** The Potency was “inactive”.

**Q.** For `CN1CCC(Nc2ncc3ncnc(Nc4ccc(F)c(Cl)c4)c3n2)CC1`, which Potency is on record?
**A.** Its Potency is 9.44 µM (active) and 9.2 µM (active).

**Q.** With `CC(=O)N(O)CCCCCNC(=O)CCC(=O)N(O)CCCCCNC(=O)CCC(=O)N(O)CCCCCN` as the molecule, how does the Potency read?
**A.** The Potency was 6.61 µM (active).

**Q.** With `CC1(C)O[C@@H]2[C@@H](CO[C@@]3(COS(N)(=O)=O)OC(C)(C)O[C@@H]23)O1` as the molecule, how does the Potency read?
**A.** The Potency was “inactive”.

**Q.** Which Potency does the source give for `Cc1cn([C@H]2C=C[C@@H](CO)O2)c(=O)[nH]c1=O` here?
**A.** Its Potency is “inactive”.
